From PubChem BioAssay (NCATS) come the findings set out here.

One experiment has as its system PC26. Put plainly: qHTS profiling for inhibitors of Plasmodium falciparum proliferation (AID 504749). The conditions noted are these: P. falciparum in erythrocytes, SYBR Green DNA, 72 h; series mostly up to 28.7 µM. Put shortly: (§1)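 Quantitative HTS: compounds pinned into medium, infected erythrocytes added (0.3% parasitemia, 2.5% hematocrit), 72 h culture at 37 C under 5% CO2. Saponin/Triton lysis with SYBR Green I, overnight RT, then fluorescence read.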

The next experiment has as its system PC49. The description is as above. The settings on record: P. falciparum in erythrocytes, SYBR Green DNA, 72 h; series mostly up to 28.7 µM. Put shortly:
as §1

The test system of a further experiment is SC27B. The description is as above. The conditions noted are these: P. falciparum in erythrocytes, SYBR Green DNA, 72 h; series mostly up to 28.7 µM. An outline of the steps:
as §1

For the next experiment, the system named is TAB109. The experiment is described as above. The conditions noted are these: P. falciparum in erythrocytes, SYBR Green DNA, 72 h; series mostly up to 28.7 µM. An outline of the steps: as §1
Another experiment relates to TAB113. Described as above. The settings on record: P. falciparum in erythrocytes, SYBR Green DNA, 72 h; series mostly up to 28.7 µM. An outline of the steps:
as §1

The next experiment deals with TAB165. The experiment is described as above. The settings on record: P. falciparum in erythrocytes, SYBR Green DNA, 72 h; series mostly up to 28.7 µM. Put shortly:
as §1

In another experiment the test system is W2. The experiment is described as above. The conditions noted are these: P. falciparum in erythrocytes, SYBR Green DNA, 72 h; series mostly up to 28.7 µM. Put shortly:
as §1

Another experiment deals with CRL-7250. Put plainly: Cytotoxic Profiling of Annotated Libraries Using Quantitative High-Throughput Screening (AID 1296008). For max response: % is set by controls: 0 for no effect and ±100 for the full control effect. The settings on record: Five cell lines viability, CellTiter-Glo ATP luminescence, 48-72 h; max response: stronger effect = lower value. An outline of the steps: (§2)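 Compounds were pin-transferred onto cells and incubated 48 or 72 hr at 37 degree Celsius, 95% humidity. CellTiter-Glo was added, plates sat 10 min at room temperature, then ATP-coupled luminescence was imaged as the viability read-out.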

Another experiment concerns HEK293. Described as above. The conditions noted are these: Five cell lines viability, CellTiter-Glo ATP luminescence, 48-72 h; max response: stronger effect = lower value. An outline of the steps:
as §2

The subject of a further experiment is HaCat. The experiment is described as above. The conditions noted are these: Five cell lines viability, CellTiter-Glo ATP luminescence, 48-72 h; max response: stronger effect = lower value. An outline of the steps: as §2

Where “and” joins values, the source holds several entries; their conditions need not be identical. Equal values may be shown once. Results filed as inconclusive are left out. Some structures have more than one record in an assay (separate samples or runs), and their calls can disagree. A number with no mark means an inactive call. Calls of active or inactive are those of the source. Calls come from the whole dose curve; as a rule, active = well fitted inhibition curve with a large enough effect; inconclusive = small, poorly fitted or top-dose-only effect; inactive = flat fitted curve, though single readings scatter.
Note: nearly all actives have a fitted effect of over 60% in size.
Potency is the fitted concentration of half-maximal effect.

`Nc1cccc2c1CN(C1CCC(=O)NC1=O)C2=O` (stereo unspecified): the Potency result in the experiment on PC26, in the experiment on PC49, in the experiment with SC27B, in the experiment on TAB109, in the experiment with TAB113 and with TAB165 was “inactive” each time. The Potency result in the experiment with W2 was “inactive”. In addition, the max response is -16.9% and -19.4% in the experiment on CRL-7250; 2.44% and -8.05% in the experiment with HEK293; -19.3% and -22.9% with HaCat.

On to `CCCCc1ccc2nc(NC(=O)OC)[nH]c2c1`, for which the Potency entry with PC26, with PC49, in the experiment with SC27B, in the experiment with TAB109, in the experiment with TAB113 and in the experiment with TAB165 was “inactive” in each case. In addition, the Potency result in the experiment on W2 is “inactive”. Also, the Potency with CRL-7250 was 469 nM (active) and 266 nM (active); with HEK293, 14.8 nM (active) and 188 nM (active). In addition, the max response in the experiment on HaCat was 3.13%. For the same compound, the result in the experiment on HaCat was inactive.

`Nc1ccc(S(N)(=O)=O)cc1`: the Potency result in the experiment on PC26, with PC49, with SC27B, in the experiment with TAB109, in the experiment with TAB113 and in the experiment with TAB165 was “inactive” each time. The Potency result in the experiment with W2 is “inactive”. Further, the max response is -3.82% and 0.627% in the experiment on CRL-7250; 0.928% and -22.2% with HEK293. Moreover, the call with HaCat was inactive.

As to `C[C@H](Cn1cnc2c(N)ncnc21)OCP(=O)(O)O`, the Potency entry with PC26, in the experiment on PC49, in the experiment with SC27B, in the experiment on TAB109, with TAB113 and in the experiment on TAB165 was “inactive” throughout. Moreover, the Potency result in the experiment with W2 was “inactive”. Also, the max response in the experiment with CRL-7250 is 3.36%. Also, the call in the experiment on HEK293 and in the experiment on HaCat was inactive.

Regarding `c1cnc2cc3c(cc2n1)C1CNCC3C1`, the max response is -23.9% and -2.72% in the experiment on CRL-7250; -2.74% and -10.4% in the experiment on HEK293; 2.53% in the experiment on HaCat. The result with HaCat was inactive.

With `Cc1nccn1CC1CCc2c(c3ccccc3n2C)C1=O` (stereo unspecified), the max response is -48.9% and -2.23% and -14.6% in the experiment with CRL-7250; -1.64% and -12.7% and -0.203% in the experiment with HEK293; -3.6% and 4.03% in the experiment on HaCat. Also, the result in the experiment on HaCat was inactive.

`CC(C)(S)[C@@H](N)C(=O)O`: the Potency result in the experiment with PC26, in the experiment with PC49, in the experiment with SC27B, with TAB109, with TAB113 and in the experiment on TAB165 was “inactive” throughout. Moreover, in the experiment on W2, the Potency entry was “inactive”. For the same compound, the max response was 1.05% in the experiment on CRL-7250 and 2.4% with HEK293. For the same compound, in the experiment on HaCat, the result was inactive.

For `C[C@]12CCC(=O)C=C1CC[C@@H]1[C@H]2[C@@H](O)C[C@@]2(C)[C@H]1CC[C@]2(O)C(=O)CO`, the Potency result with PC26, in the experiment on PC49, with SC27B, in the experiment with TAB109, in the experiment with TAB113 and in the experiment on TAB165 was “inactive” throughout. For the same compound, the Potency entry in the experiment with W2 is “inactive”. Besides, the max response in the experiment on CRL-7250 is -1.54%; in the experiment with HaCat, -4.53%. The compound was classed as inactive in the experiment with HEK293.

With `CN(C)c1ccc2nc3ccc(=[N+](C)C)cc-3sc2c1`, the Potency was 67.5 nM (active) in the experiment with PC26; 0.0631 µM (active) in the experiment with SC27B; 50.1 nM (active) in the experiment with TAB109; 50.1 nM (active) in the experiment with TAB113; 0.0708 µM (active) in the experiment with TAB165; 47.8 nM (active) with W2. The Potency in the experiment on CRL-7250 was 11.8 µM (active) and 23.7 µM (active); in the experiment on HEK293, 1.66 µM (active) and 1.33 µM (active); with HaCat it was 3.72 µM (active) and 10.6 µM (active). Also, in the experiment on PC49, the Potency result is “inactive”.

For `Oc1ccc(OCc2ccccc2)cc1`, the Potency result in the experiment with PC26, with PC49, with SC27B, with TAB109, in the experiment on TAB113 and in the experiment on TAB165 was “inactive” throughout. Further, the max response in the experiment with CRL-7250 was -0.407% and -9.61%; in the experiment with HEK293, -5.94% and -19.5%; in the experiment on HaCat, -14% and -4.74%.

`Cc1c(OCC(F)(F)F)ccnc1CS(=O)c1nc2ccccc2[nH]1` (stereo unspecified): the Potency result in the experiment on PC26, in the experiment with PC49, in the experiment on SC27B, in the experiment with TAB109, with TAB113 and in the experiment on TAB165 was “inactive” throughout. For the same compound, the max response in the experiment on CRL-7250 was -8.7% and 2.17%; with HEK293, 3.36%. The compound was called inactive in the experiment on HaCat.

Turning to `COc1cc2c(cc1OC)C1CC(=O)C(CC(C)C)CN1CC2` (stereo unspecified), the Potency result with PC26, in the experiment with PC49, in the experiment with SC27B, in the experiment on TAB109, with TAB113 and in the experiment on TAB165 was “inactive” in each case. Moreover, the call in the experiment with CRL-7250, with HEK293 and with HaCat was inactive.

With `Cc1nc2n(c(=O)c1CCN1CCC(c3noc4cc(F)ccc34)CC1)CCCC2`, the Potency result with PC26, in the experiment with PC49, in the experiment with SC27B, with TAB109, in the experiment with TAB113 and with TAB165 was “inactive” each time. Moreover, the max response is 0.174% in the experiment with CRL-7250; -10.6% in the experiment with HEK293; 2.05% and 3.62% with HaCat.

`CN1C(C(=O)Nc2ccccn2)=C(O)c2sccc2S1(=O)=O`: the Potency result in the experiment with PC26, in the experiment with PC49, in the experiment on SC27B, in the experiment with TAB109, in the experiment on TAB113 and in the experiment on TAB165 was “inactive” in each case. Also, in the experiment with W2, the Potency result is “inactive”.

In the case of `NCCCCNCCCN`, the max response with CRL-7250 is -45.5%. Besides, the outcome with HaCat was inactive.

With `CC(=O)O[C@H]1C(=O)[C@@]2(C)C([C@H](OC(=O)c3ccccc3)[C@]3(O)C[C@H](OC(=O)[C@H](O)[C@@H](NC(=O)c4ccccc4)c4ccccc4)C(C)=C1C3(C)C)[C@]1(OC(C)=O)CO[C@@H]1C[C@@H]2O` (stereo partly specified), in the experiment on HEK293, the Potency was 0.0057 µM (active) and the max response is -90.8%.

Turning to `O=c1ccc2ccc(O)c(O)c2o1`, the call with HEK293 and in the experiment with HaCat was inactive.

Consider `Nc1nc(Cl)nc2c1ncn2[C@H]1C[C@H](O)[C@@H](CO)O1`, for which the Potency result with PC49, in the experiment with SC27B, in the experiment with TAB109, in the experiment with TAB113 and in the experiment with TAB165 was “inactive” each time. Moreover, the Potency in the experiment on HEK293 is 2.35 µM (active); with HaCat, 1.32 µM (active).

On to `CCCCC(CC)COC(=O)C(C#N)=C(c1ccccc1)c1ccccc1` (stereo unspecified), for which the Potency result with PC26 and with PC49 was “inactive” each time. Moreover, the Potency is 8.91 µM (active) in the experiment on SC27B, 8.91 µM (active) in the experiment on TAB165, 6750 nM (active) in the experiment on W2 and 18.8 µM (active) in the experiment on HEK293. The max response in the experiment on HaCat was -0.998%. For the same compound, in the experiment on HaCat, the call was inactive.

For the compound `CC[C@]1(O)C[C@H]2CN(CCc3c([nH]c4ccccc34)[C@@](C(=O)OC)(c3cc4c(cc3OC)N(C=O)[C@H]3[C@@](O)(C(=O)OC)[C@H](OC(C)=O)[C@]5(CC)C=CCN6CC[C@]43[C@@H]65)C2)C1`, the Potency result with PC49 is “inactive”. Moreover, the Potency in the experiment on SC27B is 1.58 µM (active); in the experiment with TAB109 it was 2000 nM (active); in the experiment on TAB113 it was 2510 nM (active); with W2, 338 nM (active); in the experiment with CRL-7250, 29.6 nM (active) and 211 nM (active); in the experiment on HEK293 it was 14.8 nM (active) and 150 nM (active). Further, the call in the experiment on HaCat was inactive.
